The campaign covered roughly 41,000 sequences. About 2,700 (6.6%) were called active. Cut-off read from the data, not from the text of the source: active = GI50 up to about 1.1 µM and inactive = higher. A selection follows. Results with a measured potency or affinity are listed apart.
test system: BT-549

Row | Substance | GI50 [µM]
1 | [Bis(aminomethyl)tetramethylenesilane]dichloropaltinum(II), CHEMBL2146205 | 8.85
2 | [Bis(aminomethyl)pentamethylenesilane]tetrachloropaltinum(IV), CHEMBL2146204 | 5.71
3 | CISPLATIN, CHEMBL11359 | 3.73
4 | [Bis(aminomethyl)dimethylsilane]tetrachloroplatinum(IV), CHEMBL2146190 | 16.4
5 | [Bis(aminomethyl)tetramethylenesilane]tetrachloropaltinum(IV), CHEMBL2146189 | 4.99
6 | [Bis(aminomethyl)pentamethylenesilane]dichloropaltinum(II), CHEMBL2146202 | 16.6

— ChEMBL document CHEMBL1201862, “PubChem BioAssay data set” (2004)
